Autofluor counter – counter-screen for toxin protease inhibitors: compound fluorescence | compound autofluorescence counterscreen, microsphere flow cytometry; active compounds read high | fluorescence intensity (test concentration not listed) | 360,000 tested, 3.1% active; in the data active means fluorescence intensity above about 16000; inconclusive means no clear call, values can overlap the other calls
BJeLR viability – MLPCN primary cell-based screen for lethality selective to Ras in HRASV12 cells; BJeLR (HRASV12) viability, CellTiter-Glo ATP luminescence, 48 h; inhibition, % (test concentration not listed); 300,000 tested, 0.17% active; in the data active means inhibition above about 50%; inconclusive means no clear call, values can overlap the other calls
BoNT A protease – BoNT/A light chain protease inhibitors, primary screen, biochemical, flow cytometry, MLPCN library | Botulinum neurotoxin type A light chain protease (Clostridium botulinum A str. ATCC 3502) | multiplex microsphere protease substrate cleavage | inhibition, % at 10 µM | 360,000 tested, 0.17% active | AID 588499, 2011; further: plate controls were buffer without enzyme for full effect and enzyme alone for no effect
BoNT F protease – BoNT/F light chain protease inhibitors, primary screen, biochemical, flow cytometry, MLPCN library; 360,000 tested, 0.22% active; inhibition, % at 10 µM; Multiplex microsphere protease cleavage assay; Botulinum neurotoxin type F light chain protease (Clostridium botulinum); in the data active means inhibition above about 35%, passing the limit was not always enough; inconclusive means no clear call, values can overlap the other calls; further: plate controls were buffer without enzyme for full effect and enzyme alone for no effect
3CLpro inhibitor – SARS-CoV 3CLpro protease inhibitors, primary screen, biochemical, quenched FRET; Replicase polyprotein 1ab (Severe acute respiratory syndrome coronavirus), P0C6X7; recombinant SARS-CoV 3CLpro, quenched FRET peptide cleavage; inhibition, % at 6 µM; 290,000 tested, 0.14% active; AID 1706, 2009; in the data active means inhibition above about 12%
Anthrax LF inh2 – Bacillus anthracis LF protease inhibitors, primary screen, biochemical, multiplex microsphere, MLPCN library; Lethal factor (Bacillus anthracis), P15917; multiplex microsphere protease cleavage assay; inhibition, % at 10 µM; 360,000 tested, 0.12% active; AID 588501, 2011; further: plate controls were buffer without enzyme for full effect and enzyme alone for no effect
The depositor's hits bear a star; ? = inconclusive; / = no result shown. Only some compounds are listed: those with a hit (about 3.6% of all), similar ones and a draw of the others. Unless noted, no stated cut-off is given here; in the data, active means inhibition above about 30%; inconclusive means no clear call, values can overlap the other calls; inactive means below that.

SMILES	Autofluor counter	BJeLR viability	BoNT A protease	BoNT F protease	3CLpro inhibitor	Anthrax LF inh2
O=C(c1cc2c(s1)CCCC2)N1CCC2(CC1)OCCO2	23757*	7	?	0	4	0
O=C(CCCn1c(SCC(=O)NCCc2ccccc2)nc2ccccc2c1=O)NCC1CCCO1 (stereo not given)	3293	1	0	-5	-1	0
O=c1c2ccccc2nc(-c2ccoc2)n1-c1ccccc1	20668*	4	?	-1	6	-1
COc1ccccc1C/C(N)=N/OC(=O)COc1ccccc1C	6902	-4	-2	-23	-2	-1
COc1ccc2cc(Br)ccc2c1CC(=O)NC1CC(C)(C)NC(C)(C)C1	9894	-1	0	1	-2	2
COc1ccc(N2CCN(c3oc(COc4ccccc4Cl)nc3C#N)CC2)cc1	19893*	-6	?	-1	-2	-10
CCOC(=O)CC(=O)Nc1ccc(Br)cc1C(=O)O	4571	8	-1	-23	-1	-5
O=C(NCc1ccc(F)cc1)C(=O)Nc1nc(C23CC4CC(CC(C4)C2)C3)cs1	2376	12	-1	-9	2	0
Cc1ccc(-n2c(C)cc(/C=N/NC(=O)c3ccc(CN4CCOCC4)cc3)c2C)cc1	19963*	-2	2	-1	1	-3
CCc1ccc(-c2c(C)sc(NC(C)=O)c2C(N)=O)cc1	22107*	-4	-8	-10	6	0
COc1cc(C2NC(=O)CCC2[N+](=O)[O-])c(OC)cc1Br (stereo not given)	3989	0	5	-19	6	-13
Cc1ccc(-n2nc3c(=O)n(CC(=O)NC4CCCCC4)nc(C)c3c2C)cc1	5285	-14	3	1	-3	-4
Cc1c(NC(=O)CSc2nnc(C(C)Oc3ccc(Cl)cc3)n2-c2ccccc2)c(=O)n(-c2ccccc2)n1C (stereo not given)	18398*	-3	11	15	3	-12
COc1nc2ccccc2c(=O)n1-c1ccc(Cl)cc1	2734	-22	-2	-14	-3	-1
CC(C)n1nc(C(=O)Nc2nnc(SCc3c(Cl)cccc3Cl)s2)c2ccccc2c1=O	19535*	-20	10	13	0	0
Cc1ccc(S(=O)(=O)NCC(=O)NC2CCCC2)cc1	23092*	7	-2	-1	-1	0
CN1CCN(c2nc3ccccn3c(=O)c2C=O)CC1	3814	-1	-2	-17	2	-4
COCC(=O)N[C@@H]1c2ccccc2CC[C@@H]1OCc1ccccc1	3441	/	0	-2	/	-6
Cc1ccc([C@H]2C[C@@H](n3cc(-c4ccc(F)cc4)nn3)[C@H](O)CN2C(=O)C2CCCCC2)cc1	3774	/	0	-3	/	0
Cc1nc2ccccc2nc1N1CCC(C)CC1	4301	6	2	7	-8	0
CN1CCN(C(=O)C(=O)c2cn(CC(=O)N3CCCCCC3)c3ccccc23)CC1	4647	/	10	12	/	36*
COC(=O)C1CCN(C(=O)c2ccc(SC)cc2OC)CC1	20634*	14	?	-3	-1	0
CCn1c(CNC(=O)c2cccs2)nnc1SCC(=O)Nc1cc(Cl)ccc1C	21203*	-8	?	10	1	-2
CCCCCn1c(CN2CCN(C)CC2)nc2c1c(=O)n(C)c(=O)n2C	5551	-3	0	-7	1	-4
CC1(C)N=C(c2ccc(Cl)cc2)C(=O)N1	23886*	-10	0	-4	2	-2
SMILES	Autofluor counter	BJeLR viability	BoNT A protease	BoNT F protease	3CLpro inhibitor	Anthrax LF inh2
COc1cccc(-c2nnc3sc(-c4ccco4)nn23)c1	9927	-7	0	5	-3	0
COc1cccc(CN2CC(C(=O)NCCN3CCOCC3)CCC2=O)c1 (stereo not given)	5267	1	0	-4	-3	0
Cc1ccsc1C=Nc1ccc(O)cc1	16460*	5	0	-2	0	-3
O=C(CNC1CCCCCC1)Nc1ccccc1N1CCCCC1	3522	1	-1	21	-5	-3
CCN(CC)CC(O)Cn1c(C)c(-c2ccccc2)c2cc([N+](=O)[O-])ccc21 (stereo not given)	3765	-5	-3	-6	-2	-13
CCCNC(=O)C(Cc1ccccc1)NC(=O)Cc1ccccc1 (stereo not given)	3868	/	1	2	/	1
CN(C)C/C=C/C(O)(c1ccccc1)c1ccccc1	4310	1	4	?	1	-5
C=CCc1c(C)c(C#N)c2nc3ccccc3n2c1NCCN(C)C	3231	-19	1	-4	-5	2
O=C(Nc1ccccc1)N1CCC(C(=O)N(Cc2ccco2)Cc2cccs2)CC1	20994*	-3	?	4	-1	-3
COc1ccc(CNc2nc3c(c(=O)n(Cc4ccc(Cl)cc4)c(=O)n3C)n2C)cc1	16319*	10	0	4	-4	-3
N#Cc1nc(COc2ccc(F)cc2)oc1N1CCC(Cc2ccccc2)CC1	16803*	0	-1	-3	5	-5
Cc1cc(C)c(OCCCNC2CCCC2)c(Br)c1	3115	13	-2	-9	-1	6
CCN(CC)c1ccc(NC(=O)c2ccc(Br)o2)c(C)c1	20876*	7	-1	-3	0	-3
Cc1nn(C2CCOC(C)(C)C2)c2c1C(c1ccc(OC(C)C)cc1)SCC(=O)N2 (stereo not given)	21930*	2	0	-2	-3	0
CCN1CC2CCCC3(C1)C(=O)NC1(CCCCC1)N=C23 (stereo not given)	21486*	-5	-2	-1	-1	0
CCn1ncc(Cl)c1C(=O)Nc1cc(Cl)ccc1Cl	22800*	-17	0	-2	-3	2
CN(C)c1ccc(CNn2cnnc2SCc2ccccc2F)cc1	19034*	0	10	13	-4	-3
COc1ccc(CCNC(=O)c2noc3c2CCCC3)cc1OC	21948*	-4	2	0	0	2
Cc1ccc(C2C(=O)N(C3CCC(C)CC3)CC(=O)N2C2CCCC2)cc1 (stereo not given)	23411*	1	-4	-2	7	1
CCN(CC)C(=O)C1=C(C)NC(=O)NC1c1c(F)cccc1Cl (stereo not given)	16958*	2	-1	-7	-5	-4
Oc1ccc(C[C@H]2CNC(=S)N2C[C@H]2CCCN2C[C@H](Cc2ccccc2)N2C[C@H](Cc3ccccc3)N(CC3CCCCC3)C2=S)cc1	5861	/	-1	-8	/	-6
